# Records with an inconclusive call do not appear. Values without a mark were called inactive. Active and inactive are the calls of the source. Calls come from the whole dose curve.
# Biological target: Progesterone receptor (Homo sapiens) (UniProt P06401)
# Test: qHTS assay to identify small molecule agonists of the progesterone receptor (PR) signaling pathway (AID 1346784); note: nearly all actives have a fitted effect of over 30% in size
# Details: PR-UAS-bla HEK293T, beta-lactamase FRET ratio, 16 h; series mostly up to 92.4 µM; activation: at the top concentration
# Excerpt: U.S. Tox21 Program National Center for Advancing Translational Sciences [NCATS] NIH Chemical Genomics Center [NCGC] U.S. Environmental Protection Agency [EPA] National Institutes of Environmental Health Sciences [NIEHS] National Toxicology Program [NTP] U.S. Food and Drug Administration [FDA] […] Endocrine disrupting chemicals (EDCs) and their interactions with steroid hormone receptors like PR causes disruption of normal endocrine function. To identify the compounds that activate PR signaling, a PR-UAS-bla GripTite cell line i.e. PR-UAS-bla HEK 293T (Invitrogen, Carlsbad, CA, USA) containing a beta-lactamase reporter gene under the control of an Upstream Activator Sequence (UAS) was used to screen Tox21 10K compound library.
# Tox21 Assay Protocol Summary: PR-UAS-bla HEK 293T cells were dispensed at 3,000 cells/5 uL of assay medium containing 2% charcoal stripped FBS per well into black wall/clear-bottom 1536-well plates using a Multidrop Combi (ThermoFisher Scientific, Waltham, MA) dispenser. After the assay plates were incubated at a 37C and 5% CO2 for 6hr, 23 nL of compounds dissolved in DMSO, positive controls or DMSO only was transferred to the assay plate by a Pintool station (Kalypsys, San Diego, CA). The plates were incubated at 37C and 5% CO2 for 16hr. Then 1 uL of LiveBLAzer B/G FRET substrate was added using a BioRAPTR FRD (Flying Reagent Dispenser, Aurora Discovery, San Diego, CA). After the plates were incubated at room temperature for 2 hours, fluorescence intensity was measured by an Envision plate reader (PerkinElmer, Shelton, CT).
# % is set by controls: 0 for no effect and ±100 for the full control effect; potency is the fitted concentration of half-maximal effect.
# Progesterone receptor (Homo sapiens), sequence (P06401 whole entry, looked up): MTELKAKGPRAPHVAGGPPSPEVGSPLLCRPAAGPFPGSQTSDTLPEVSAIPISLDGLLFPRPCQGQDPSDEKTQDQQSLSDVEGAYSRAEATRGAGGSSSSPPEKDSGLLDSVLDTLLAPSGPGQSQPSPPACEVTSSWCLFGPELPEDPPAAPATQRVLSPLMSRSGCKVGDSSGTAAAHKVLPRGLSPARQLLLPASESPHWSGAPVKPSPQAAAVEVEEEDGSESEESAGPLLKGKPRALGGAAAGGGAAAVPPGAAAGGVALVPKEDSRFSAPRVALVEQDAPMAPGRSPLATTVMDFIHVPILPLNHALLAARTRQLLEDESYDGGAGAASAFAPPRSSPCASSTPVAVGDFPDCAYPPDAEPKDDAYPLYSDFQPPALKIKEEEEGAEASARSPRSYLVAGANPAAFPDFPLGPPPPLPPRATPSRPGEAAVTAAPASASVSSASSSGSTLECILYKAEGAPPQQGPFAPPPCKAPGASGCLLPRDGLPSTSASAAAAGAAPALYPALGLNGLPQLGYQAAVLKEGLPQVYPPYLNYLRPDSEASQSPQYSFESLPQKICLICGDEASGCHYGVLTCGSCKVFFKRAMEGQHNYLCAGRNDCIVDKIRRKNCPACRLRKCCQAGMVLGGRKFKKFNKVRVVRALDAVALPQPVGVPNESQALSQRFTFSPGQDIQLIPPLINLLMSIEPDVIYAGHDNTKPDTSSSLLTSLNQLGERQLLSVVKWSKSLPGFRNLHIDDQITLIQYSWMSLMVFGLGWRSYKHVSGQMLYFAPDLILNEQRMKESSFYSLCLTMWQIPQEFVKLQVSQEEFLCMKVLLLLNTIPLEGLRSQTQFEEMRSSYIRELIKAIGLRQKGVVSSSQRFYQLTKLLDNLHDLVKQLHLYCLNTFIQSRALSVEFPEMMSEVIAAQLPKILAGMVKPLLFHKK
Structure (SMILES),activation,Potency
Cc1ccccc1C(=O)Nc1ccc(C(=O)N2CCCC(O)c3cc(Cl)ccc32)c(C)c1 (stereo not given),2.93% [at 42.5 µM],–
O=C(O)[C@@H](O)[C@H](O)[C@H](O)[C@@H](O)C(=O)O,0.0965% [at 42.5 µM],–
Cc1cc(NS(=O)(=O)c2ccc(N)cc2)nc(C)n1,1.75% [at 42.5 µM],–
C1CSCCS1,0.466%,–
CCCCC1CCC(=O)O1 (stereo not given),0.702%,–
CN1CCN(c2c(F)cc3c(=O)c(C(=O)O)cn(CCF)c3c2F)CC1,0.0103% [at 42.5 µM],–
CCOC(=O)c1cc(=O)c2c(OCC(COc3cccc4oc(C(=O)OCC)cc(=O)c34)OC(=O)[C@@H](N)CCCCN)cccc2o1,4.41% [at 42.5 µM],–
COc1ccccc1N1CCN(CCCNc2cc(=O)n(C)c(=O)n2C)CC1,0.913% [at 42.5 µM],–
O=C(C(Cl)Cl)N1CCOC12CCCCC2,-3.24%,–
CCOC(=O)CS,–,3.15 µM (active)
CCCCC(CC)COC(=O)COc1cc(Cl)c(Cl)cc1Cl (stereo not given),0.239%,–
CCNCCO,0.467%,–
COc1cc(Cl)ccc1Cl,0.225%,–
CCN(CCCc1ccccc1)CCCc1ccccc1,-4.08% [at 42.5 µM],–
O=c1[nH]cnc2c1ncn2[C@@H]1O[C@H](CO)[C@@H](O)[C@H]1O,-1.96% [at 42.5 µM],–
N#Cc1ccc(C(c2ccc(C#N)cc2)n2cncn2)cc1,-1.29% [at 42.5 µM],–
CCN[C@H]1CN(CCCOC)S(=O)(=O)c2sc(S(N)(=O)=O)cc21,1.1% [at 42.5 µM],–
CC(C)=CCCC(C)CCOC=O (stereo not given),3.59%,–
CO[Si](C)(C)OC,-1.41%,–
CCCCCOc1ccc(C2SC(=O)NC2=O)cc1OCC (stereo not given),2.75% [at 42.5 µM],–

Structure (SMILES),activation,Potency
Cc1ccc(C)c(N)c1,-0.688%,–
O=Cc1ccc(F)c(Br)c1,0.864%,–
Clc1cccc(-c2cc(Cl)cc(Cl)c2)c1,6.93%,–
O=[N+]([O-])c1nccn1CO[C@@H](CO)[C@H](O)CO,-0.0825% [at 42.5 µM],–
OCC(CBr)(CBr)CBr,2.91%,–
O=CCCc1ccccc1,-1.84%,–
CC(=O)O[C@H]1CC[C@@]2(C)C(=CC[C@@H]3[C@@H]2CC[C@]2(C)C(C(C)=O)=CC[C@@H]32)C1,-0.278% [at 42.5 µM],–
COC(=O)/C=C(/C)N,0.472% [at 42.5 µM],–
C=CCc1cc(OC)c(O)c(C(=O)NCCO)c1,-0.122% [at 42.5 µM],–
O=C1C=CC(=O)O1,-0.386%,–
COC(=O)c1ccc2cc(C(=O)OC)ccc2c1,2.44% [at 19 µM],–
C=C(C)C(=O)OCCOP(=O)(O)O,0.195%,–
CCCCOc1cc(C(=O)NCCN(CC)CC)c2ccccc2n1,-0.753% [at 42.5 µM],–
CCCCNCCCC,1.65%,–
CC(C)(CO)[C@@H](O)C(=O)NCCC(=O)O,-0.877%,–
Cc1cc2c(s1)Nc1ccccc1N=C2N1CCN(C)CC1,-1.68% [at 42.5 µM],–
COc1nc(C)nc(NC(=O)NS(=O)(=O)c2ccccc2OCCCl)n1,-0.349%,–
CCOc1ccc2nc(N)sc2c1,-1.54%,–
CC(=O)OC1C2(C)CCC(C2)C1(C)C (stereo not given),-0.518%,–
CC(C)C[C@H](NC(=O)OCC1c2ccccc2-c2ccccc21)C(=O)O,-4.71%,–
